Bioassay records from PubChem.
A selection: hits, their analogues and other compounds. The true share with any hit is near 1.5%.
TCR act: Activators of T cell receptors: qHTS campaign. primary human leukocytes, anti-CD3, IL-2 HTRF, 48 h. 330,000 tested, under 10 active. Potency, µM (top dose mostly 9.22 µM), most hits filed as activators. AID 504894, 2011
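Using a-CD3 beads without co-stimulation, primary human leukocytes were exposed to compounds for 48 hr. An HTRF IL-2 kit measured the cytokine, with europium-to-d2 energy transfer producing emission at 665nm upon 320nm excitation.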
PINK1 modulator: A Quantitative High throughput Screen to Identify Chemical Modulators of PINK1 Expression | PINK1 immunofluorescence, high-content cytometry, 24 h | Potency, µM (series often up to 76.6 µM), most hits filed as activators | 410,000 compounds, 0.2% hits | AID 624263, 2012; active = well fitted activation curve with a large enough effect; inconclusive = small, poorly fitted or top-dose-only effect; cell line not stated here; note: nearly all actives have a fitted effect of over 65% in size
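Decision-based qHTS: stable cells, 24 h exposure to five compound concentrations, CCCP as control. Fixed cells stained for PINK1 plus nuclear, mitochondrial and cell markers, cytometer read.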
pAkt inh: HTS Assay for Inhibitors of Akt Phophorylation: Primary Screen | Neuro2A IGF-stimulated pAkt S473 HTRF, 20 min; hits give low values | activity change, % for hits at 50 µM | 360,000 compounds, 0.32% hits | AID 651550, 2012; in the data active = activity change below about -80%; inconclusive = mostly about -51% to -80%
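Neuro2A cells in DMEM with 0.5% FBS, overnight at 37 deg C, given compound at single 50 µM final, then IGF (6 nM final) for 20 min at 37 deg C. Lysed; phospho-Akt Ser473 by HTRF after 24 h, 665/615 ratio.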
BRCA1 expr act: qHTS Assay to Identify Small Molecule Activators of BRCA1 Expression | Potency, µM (highest dose often 46.1 µM), most hits filed as activators | 380,000 compounds, 1.1% hits | MCF7-BRCA1-FFLuc reporter, luminescence, 48 h; response scale: scaled: vehicle 0%, 10 µM genistein 100%; note: nearly all actives have a fitted effect of over 80% in size
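Luminescence from a BRCA1-driven firefly luciferase in MCF7 cells was the read-out, taken 15 min after substrate addition following 48 h compound exposure at 37 °C. Data were normalized to a 10 microM genistein control and DMSO vehicle.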
Numbers stand for hits. Unless noted, calls come from the whole dose curve; as a rule, active = well fitted curve in the direction sought with a large enough effect; inconclusive = small, poorly fitted or top-dose-only effect, or another doubt; inactive = no such curve, though single readings can be large; an effect the other way counts as inactive or inconclusive.

N#Cc1ccc(CN2CC[C@@]3(CCCNC3)C2)cc1 was read as PINK1 modulator inactive.
`COc1cc2c(cc1OC)[C@@H]1C(=O)c3ccc4c(c3OC1CO2)CC(C(C)C)O4` (stereo not given in full) gave PINK1 modulator inactive.
Screening Nc1ccccc1C(=O)OCC(=O)N1CCc2ccccc21 returned TCR act inactive, PINK1 modulator inactive, pAkt inh inactive and BRCA1 expr act inconclusive.
Screening N#Cc1ccc(CN2CC3(CCNCC3)C2)cc1 returned PINK1 modulator inactive.
Screening CCOC(=O)c1sc(=NC(=O)c2ccc(C)c(C)c2)n(C)c1C returned TCR act inactive, PINK1 modulator inactive, pAkt inh inactive and BRCA1 expr act 3.2µM.
`O=[N+]([O-])c1ccc(C(c2ccc([N+](=O)[O-])cc2)c2ccc([N+](=O)[O-])cc2)cc1` gave TCR act inactive, PINK1 modulator inactive, pAkt inh inactive and BRCA1 expr act inactive.
`COC(=O)N(c1ccccc1)P1(=S)OCCO1` gave TCR act inactive, PINK1 modulator inactive, pAkt inh inactive and BRCA1 expr act inactive.
For COc1ccc(OC)c(N=Cc2c(O)n(Cc3ccccc3)c(=S)[nH]c2=O)c1 the results were TCR act inactive, PINK1 modulator 35µM, pAkt inh inactive and BRCA1 expr act inactive.
`CC(=O)OC1C(=O)[C@]2(C)C(O)CC3OC[C@]3(OC(C)=O)C2[C@@H](OC(=O)c2ccccc2)[C@]2(O)CC(O)C(C)=C1C2(C)C` (stereo not given in full) gave PINK1 modulator inactive.
CNNC was read as PINK1 modulator inactive.
`CCOC(=O)c1cccc(-[n+]2c(-c3ccccc3)cc(-c3ccccc3)cc2-c2ccccc2)c1` gave TCR act inactive, PINK1 modulator 25µM, pAkt inh inactive and BRCA1 expr act inactive.
For CCOc1ccc(-c2c(C)n(-c3ccc(OCC)cc3)c3[n+]2CCCCC3)cc1 the results were TCR act inactive, PINK1 modulator 10µM, pAkt inh inactive and BRCA1 expr act inactive.
N#Cc1cc(NC(=O)c2ccc(Cl)cc2)ccc1Sc1ccccc1 was read as PINK1 modulator 25µM, pAkt inh inactive and BRCA1 expr act inactive.
Screening O=C1NC(=S)NC(=O)C12C(c1ccccc1)NC(=S)NC2c1ccccc1 (stereo not given) returned TCR act inactive, PINK1 modulator inactive, pAkt inh inactive and BRCA1 expr act inactive.
`O=C1NC(=S)NC(=O)C1=Cc1ccc(OCc2ccccc2)cc1` gave TCR act inactive, PINK1 modulator inactive, pAkt inh inactive and BRCA1 expr act 13µM.
